The source made the active and inactive calls.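 How the source made its calls: active means absorbance drop of 50% or more relative to neutral controls, with potency under twice the top valid dose; inactive means the rest, including effects in the opposite direction.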
Biological target: Protein disulfide-isomerase A6 (Homo sapiens) (UniProt Q15084)
Assay: ERp5 insulin-reduction activity inhibitors – biochemical, insulin aggregation, absorbance, dry powder, set 2, selectivity assay for PDI inhibitor project, dose response (AID 687042)
Settings: absorbance 650 nm; series mostly up to 35 µM

Sequence of Protein disulfide-isomerase A6 (Homo sapiens) (Q15084 whole entry, looked up): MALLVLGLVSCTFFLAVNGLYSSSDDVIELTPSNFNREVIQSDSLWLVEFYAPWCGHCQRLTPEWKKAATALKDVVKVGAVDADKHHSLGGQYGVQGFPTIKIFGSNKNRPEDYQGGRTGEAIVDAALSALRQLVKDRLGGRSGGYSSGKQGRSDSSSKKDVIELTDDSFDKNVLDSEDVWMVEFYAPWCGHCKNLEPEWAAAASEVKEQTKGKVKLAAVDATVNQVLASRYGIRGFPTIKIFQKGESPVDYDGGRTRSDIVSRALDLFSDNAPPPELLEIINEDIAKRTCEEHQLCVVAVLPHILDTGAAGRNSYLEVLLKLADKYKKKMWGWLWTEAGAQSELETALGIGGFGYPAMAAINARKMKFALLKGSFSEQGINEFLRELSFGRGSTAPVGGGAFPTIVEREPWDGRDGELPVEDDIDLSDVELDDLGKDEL

outcome, inactive:
CCOC(=O)c1c(CN2CCN(CCO)CC2)n(-c2ccccc2)c2cc(Br)c(O)cc12
CCOC(=O)C1(CCOC)CCN(Cc2ccc(O)c(Cl)c2)CC1
C=CCOc1ccc(CN2CCC(CCOc3ccccc3)(C(=O)NC3CCCC3)CC2)cc1Cl
C/C1=C\[C@@H](O)C(C)(C)CCCC2(C)OC2C[C@@H]1OC(=O)c1ccc(O)cc1 (some centres undefined)
C=CCOc1ccc(CN2CCC(CCOc3ccccc3)(C(=O)N3CCCC3)CC2)cc1Cl
CCOC(=O)C1(Cc2cccc(OC)c2)CCN(Cc2ccc(O)c(Cl)c2)CC1
C=CCOc1ccc(CN2CCC(CCOc3ccccc3)(C(=O)O)CC2)cc1Cl
CC(C)OC(=O)C1(CCOc2ccccc2)CCN(Cc2ccc(O)c(Cl)c2)CC1
CCOC(=O)C1(CCOC)CCCN(Cc2ccc(Cl)cc2)C1 (centres undefined)
CCOC(=O)C1CCN(C(=O)OC(C)(C)C)CC1
CCOC(=O)C1(CCOc2ccccc2)CCN(C(=O)c2ccc(O)c(Cl)c2)CC1
CC(C)(C)OC(=O)C1(CCOc2ccccc2)CCN(Cc2ccc(O)c(Cl)c2)CC1
CCOC(=O)C1(Cc2ccccc2)CCN(Cc2ccc(O)c(Cl)c2)CC1
C/C1=C\C[C@H](OC(=O)c2ccc(O)cc2)/C(C)=C/[C@@H](O)C(C)(C)CCC1
O=C(N1CCCC1)C1(CCOc2ccccc2)CCN(Cc2ccc(O)c(Cl)c2)CC1
CCOC(=O)C1(CCOc2ccccc2)CCN(Cc2ccc(O)cc2)CC1
C=CCOc1ccc(CN2CCC(CCOc3ccccc3)(C(=O)NCC)CC2)cc1Cl
O=C(Nc1ccccc1)C1(CCOc2ccccc2)CCN(Cc2ccc(O)c(Cl)c2)CC1
CCN(C)C(=O)C1(CCOc2ccccc2)CCN(Cc2ccc(O)c(Cl)c2)CC1
CCOC(=O)C1(CCOc2ccccc2)CCN(Cc2cccc(Cl)c2)CC1
CCOC(=O)C1(CCOc2ccccc2)CCN(Cc2ccc(OC)cc2)CC1
CCOC(=O)C1(CCOc2ccccc2)CCN(C(=O)OC(C)(C)C)CC1
CCOC(=O)C1(CCOc2ccccc2)CCN(Cc2ccc3[nH]c(=O)oc3c2)CC1
CCOC(=O)C1(CCOc2ccccc2)CCN(Cc2ccc(OC)c(Cl)c2)CC1
C=CCOc1ccc(CN2CCC(CCOc3ccccc3)(C(=O)OCC)CC2)cc1Cl
C=CCOc1ccc(CN2CCC(CCOc3ccccc3)(C(=O)N(C)CC)CC2)cc1Cl
CCOC(=O)C1(CCOc2ccccc2)CCN(Cc2ccc(O)c(Cl)c2)CC1
CCNC(=O)C1(CCOc2ccccc2)CCN(Cc2ccc(O)c(Cl)c2)CC1
O=C(NC1CCCC1)C1(CCOc2ccccc2)CCN(Cc2ccc(O)c(Cl)c2)CC1

Reference: PubChem BioAssay AID687042 (Broad Institute, 2013)
